In PubChem BioAssay (NCATS):
Records with an inconclusive call do not appear. The source made the active and inactive calls. Calls follow the shape of the dose curve; as a rule, active = well fitted cell-killing curve with a large enough effect; inconclusive = small, poorly fitted or top-dose-only effect, or effect the other way; inactive = no such curve, though single readings can be large or run the other way.

Assay: Quantitative High-Throughput drug screen in 47 multiple myeloma cell lines against the NCATS MIPE library collection: OPM2_DSMZ cell viability assay (AID 1919872); also: nearly all actives have a fitted effect of over 30% in size
Settings: OPM2 myeloma viability, CellTiter-Glo ATP luminescence, 48 h; series mostly up to 45.8 µM
Method in brief: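 Myeloma cells (500 per well) were exposed to MIPE 4.0 compounds by pin transfer and incubated 48 hours at 37C, 5% CO2. Viability was read as ATP by CellTiter-Glo luminescence, normalised to DMSO (100%) and media-only (0%) wells.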
Potency is read from the fitted curve at half-maximal effect.

Row | Structure (SMILES) | Potency
1 | COc1ccc(C=Cc2cc(OC)c(OC)c(OC)c2)cc1NC(=O)[C@H](N)CO | 8.3 nM (active)
2 | CCN(CC)Cc1ccc2cc(COC(=O)Nc3ccc(C(=O)NO)cc3)ccc2c1 | 833 nM (active)
3 | CC(=O)OCC(=O)[C@@]1(O)CC[C@H]2[C@@H]3CCC4=CC(=O)CC[C@]4(C)[C@@H]3C(=O)C[C@@]21C | inactive
4 | COc1ccc2c(c1OC)C(=O)OC2[C@H]1c2c(cc3c(c2OC)OCO3)CCN1C (stereo not given in full) | 66.2 nM (active)
5 | COc1cccc2c1C(=O)c1c(O)c3c(c(O)c1C2=O)C[C@@](O)(C(C)=O)C[C@H]3O[C@H]1C[C@H](N)[C@H](O)[C@H](C)O1 | 166 nM (active)
6 | CCOC(=O)N1CCN([N+]([O-])=NOc2ccc([N+](=O)[O-])cc2C#N)CC1 | 935 nM (active)
7 | C[C@H]1O[C@H](O[C@H]2[C@H](O)[C@@H](O)[C@@H](O[C@H]3[C@H](O)[C@@H](O)C(O)O[C@H]3CO)O[C@H]2CO)[C@H](O)[C@@H](O)[C@H]1N[C@H]1C=C(CO)[C@@H](O)[C@H](O)[C@@H]1O (stereo not given in full) | inactive
8 | CC[C@H]1OC(=O)[C@H](C)[C@@H](O[C@H]2C[C@@](C)(OC)[C@@H](O)[C@H](C)O2)[C@H](C)[C@@H](O[C@@H]2O[C@H](C)C[C@H](N(C)C)[C@@H]2O)[C@](C)(OC)C[C@@H](C)C(=O)[C@H](C)[C@@H](O)[C@]1(C)O | inactive
9 | OC[C@H]1OC(O)C[C@@H](O)[C@H]1O (stereo not given in full) | inactive
10 | COc1ccc(S(=O)(=O)Nc2cccnc2Nc2ccc(O)cc2)cc1 | 118 nM (active)
